CYP2C9 act: human CYP2C9 activators, primary screen, biochemical, luminescence; Cytochrome P450 2C9 (Homo sapiens), P11712; recombinant CYP2C9, luciferin-H conversion; active compounds read high; factor 1 = untreated enzyme, 0 = blocked; activation factor at 5 µM; actives 1.4% (n = 96,000); AID 1024, 2008;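 active means activation factor of 2 or more for CYP2C9 at a 5 µM dose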;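 further: 0 = sulfaphenazole-blocked wells and 1 = vehicle-only wells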
Target sequence (P11712 whole entry, looked up): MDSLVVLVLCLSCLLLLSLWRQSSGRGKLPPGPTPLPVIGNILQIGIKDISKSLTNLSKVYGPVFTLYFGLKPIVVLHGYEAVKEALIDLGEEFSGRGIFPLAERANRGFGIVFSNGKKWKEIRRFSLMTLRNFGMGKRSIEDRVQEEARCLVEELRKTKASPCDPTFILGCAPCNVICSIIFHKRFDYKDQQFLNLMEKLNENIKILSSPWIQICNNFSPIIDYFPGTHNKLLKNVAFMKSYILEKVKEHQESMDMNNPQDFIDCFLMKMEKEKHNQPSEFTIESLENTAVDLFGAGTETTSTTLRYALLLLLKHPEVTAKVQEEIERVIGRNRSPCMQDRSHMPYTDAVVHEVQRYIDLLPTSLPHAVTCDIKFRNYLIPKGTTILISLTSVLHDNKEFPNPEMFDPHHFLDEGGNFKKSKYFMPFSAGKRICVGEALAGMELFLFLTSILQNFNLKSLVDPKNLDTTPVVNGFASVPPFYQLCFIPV
CYP2C19 act: human CYP2C19 activators, primary screen, biochemical, luminescence. recombinant CYP2C19, luciferin-H EGE luminescence; active compounds read high; 0 = fully inhibited enzyme, 1 = untreated enzyme. activation factor at 5 µM. 96,000 tested, under 10 active. AID 1025, 2008;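 active means activation factor of at least 2 at 5 µM in the primary screen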;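 further: 0 = wells with 2.5 mM tranylcypromine and 1 = vehicle-only wells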
D1 allo mod: D1 CRE-luciferase signal change, two-sided – cell-based, HEK293 D1, dopamine EC30, D1 allosteric modulator project, primary screen. D(1A) dopamine receptor (Homo sapiens), P21728. dopamine EC30 potentiation; actives deviate in either direction. B-score at 10 µM. actives 5.9% (n = 58,000);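 active means luminescence count or its row- and column-corrected plate score outside the 99.7% band of the plate's sample wells, on either side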
CYP2C9 inh: blockers of cytochrome P450 2C9 activity – biochemical, luminescence, ADME assay, primary screen; P11712; CYP2C9 Supersomes, luciferin-H conversion; inhibition, % at 5 µM; actives 20% (n = 96,000);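 active means blocking of liver enzyme CYP2C9 beyond about 50% at 5 µM, limit read from the data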
hDAT+cocaine: changed hDAT dopamine uptake under cocaine IC80, either direction, primary screen, cocaine antagonist project, cell-based, LLC-PK1 hDAT, [14C]-dopamine uptake, MLSMR. Sodium-dependent dopamine transporter (Homo sapiens), Q01959. LLC-PK1 hDAT cells, [14C]-dopamine uptake with cocaine IC80; actives deviate in either direction. B-score at 10 µM. actives 1.3% (n = 110,000);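 active means Z score or B-score, a plate-position-corrected score, falls beyond the plate's 99.7% confidence bounds, in either direction; inactive means both scores lie inside the 99.7% bounds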;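 further: scored against the spread of the other compound wells on the same plate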
CYP2C19 inh: blockers of cytochrome P450 2C19 activity – biochemical, luminescence, ADME assay, primary screen; P33261; CYP2C19 Supersomes, luciferin-H EGE luminescence, 30 min; inhibition, % at 5 µM; actives 21% (n = 96,000);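 active means CYP2C19 inhibition above a set limit at 5 µM in the primary screen, cut at about 50% in these data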;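 further: plate controls were negative control wells for no effect and 2.5 mM tranylcypromine positive control for full effect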
The depositor's hits bear a star; / = not tested or not shown. An excerpt weighted towards active compounds, which were near 28% of everything screened.

SMILES | CYP2C9 act | CYP2C19 act | D1 allo mod | CYP2C9 inh | hDAT+cocaine | CYP2C19 inh
COc1cccc(-c2nnc3sc(-c4ccccn4)nn23)c1 | 0.7 | 0.4 | 1.5 | 27 | 0.33 | 63*
CCC(C)NC(=O)C(CCSC)NC(=O)c1ccccc1 (stereo unspecified) | 0.6 | 0.7 | / | 35 | -0.53 | 26
Cc1ccc(C)c(NC(=O)CN(C)S(=O)(=O)c2ccc(F)cc2)c1 | 1.8 | 0.8 | -0.0064 | -85 | 0.014 | 16
CC(=O)N1c2ccccc2C(C)(C)C2CCC(C)CC21 (stereo unspecified) | / | / | / | / | -0.47 | /
O=C(c1ccc(Cl)c(S(=O)(=O)Nc2ccc(F)cc2)c1)N1CCN(c2ccccn2)CC1 | 0.3 | 0.3 | / | 70* | 1 | 67*
CN(C)c1ccc(CN(C(=O)C2COc3ccccc3O2)C2CCS(=O)(=O)C2)cc1 (stereo unspecified) | 0.3 | 0.1 | -0.085 | 65* | 0.0049 | 94*
Cc1ccc(-c2nnn(CCC(=O)NC3CCCC3)n2)cc1 | 0.2 | 0.5 | -1.5 | 76* | -0.22 | 45
Cc1nc2oc3c(NCc4ccccc4)ncnc3c2c2c1COC(C)(C)C2 | 0.7 | 0.8 | 8.5* | 31 | / | 19
CC(=O)c1cc2c(cc1NC(=O)CN1CCN(c3ccc(F)cc3)CC1)OCO2 | 0.6 | 1 | 1.3 | 40 | -1.8 | 0
O=c1c2c(nc3cc(-c4ccc(F)cc4)[nH]n13)CCCC2 | 0.6 | 0.7 | -5.3* | 43 | -0.57 | 31
COc1ccc(CN2CCN(c3ccccn3)CC2)c(OC)c1 | 0.8 | 0.5 | 0.16 | 16 | -0.44 | 46
CCOC(=O)c1nnc(-c2cccs2)nc1NC(C)C | 1 | 1 | / | -1 | 0.48 | -2
CS(=O)(=O)N(CCc1ccccc1)CC(=O)N1CCc2ccccc2C1 | 0.5 | 0.3 | -0.28 | 54* | 0.18 | 68*
CO/N=C/c1ccc(Sc2ccccc2)c([N+](=O)[O-])c1 | 0.3 | 0.8 | / | 74* | 0.27 | 16
CC(=O)c1cccc(NS(=O)(=O)c2c(C)noc2C)c1 | 0.6 | 0.6 | 0.55 | 41 | / | 38
N#CCC(CNc1ncc(C(F)(F)F)cc1Cl)OC(=O)c1ccc(Cl)cc1Cl (stereo unspecified) | 0.5 | 0.7 | / | 50* | -0.1 | 30
CCCN1C(=O)C(O)(C2CC(=O)CC(C)(C)O2)c2ccccc21 (stereo unspecified) | 1.3 | 0.8 | 1.2 | -30 | -0.27 | 15
CC(C)Cc1ccc(C#N)c(SCC(N)=O)n1 | 0.7 | 0.4 | 0.8 | 26 | -0.43 | 61*
CCOc1ccccc1NC(=O)NC1CC2CCCC(C1)N2Cc1nnnn1CCc1ccccc1 (stereo unspecified) | 0.4 | 0.2 | 0.12 | 61* | 0.029 | 78*
CN1CC(=O)N/C1=N\C(=O)Nc1ccc2c(c1)N(C)C(=O)CS2 | 0.7 | 0.9 | / | 33 | 0.038 | 6
C/C(N)=C(/C#N)C(=O)COC(=O)c1ccc(C)c(S(=O)(=O)N2CCCCC2)c1 | 0.4 | 0.2 | / | 62* | 0.4 | 81*
Cc1ccc(NC(=O)CCSc2nc(C)cc(C)n2)cc1 | 0.7 | 0.6 | / | 32 | 0.27 | 43
C=CCn1c(Cc2cccs2)nnc1SCC(=O)Nc1cccc(OC)c1 | 0.7 | 0.6 | 0.93 | 31 | 0.49 | 44
O=S(=O)(c1ccc(Oc2ccc(-c3nnco3)cc2)nc1)N1CCC(Cc2ccccc2)CC1 | 0.4 | 0.9 | -0.68 | 58* | -0.33 | 15
C=CCCCN(Cc1ccccc1)S(=O)(=O)c1ccccc1Br | / | / | / | / | 0.087 | /
CCOc1ccc2[nH]c(=O)c(CN(CC3CCCN3CC)C(=O)NCc3ccccc3)cc2c1 (stereo unspecified) | 0.8 | 0.8 | -1.3 | 20 | 0.77 | 19
CCN1CCN(S(=O)(=O)c2cc(C)c(OC)cc2C)CC1 | 1.7 | 0.7 | -0.85 | -74 | -0.43 | 28
CCN(CC)S(=O)(=O)c1ccc(OC)c(NC(=O)c2cccc([N+](=O)[O-])c2C)c1 | / | / | / | / | -7.7* | /
COc1ccc(-c2nnc(SCc3cc(C)ccc3C)n2N)cc1 | 1.2 | 0.4 | / | -16 | 0.51 | 62*
